High-throughput results: PubChem, National Center for Advancing Translational Sciences (NCATS)
This is a sample that favours compounds with a hit; in the whole collection about 2% have one here.
aSyn rescue = inhibitors of alpha-synuclein toxicity in yeast | Yeast expressing alpha-synuclein, growth rescue, BacTiter-Glo, 24 h | hit rate 0.14% among 370,000 | Potency, µM (titrated, usually from 46.1 µM), for the others: top-dose growth rescue (activation), actives largely listed as activators; further: % of control where 0% means no effect; nearly all actives have a fitted effect of over 65% in size
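Galactose-induced alpha-syn yeast (OD600=0.02, raffinose-pregrown) + pinned cpd, 24 hr, 30 deg C; growth by BacTiter-Glo luminescence. Growth restoration scores as activation.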
S-ASM inh = human S-ASM enzyme inhibition; P17405; placental ASM, HMU-PC fluorogenic substrate, 60 min; AID 504937; hit rate 0.006% among 340,000; Potency, µM (series often up to 57.5 µM), inactives show top-dose activity change, negative = inhibition, hits mostly inhibitors
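Fluorescence read-out (Ex 386 nm, Em 447 nm) after stopping the reaction at pH 10. Enzyme: ASM from human placenta; substrate HMU-PC0, 9 uM final; 60 min, 37 °C. Compound preincubation 10 min, ambient temperature.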
Abeta rescue = A-beta toxicity reversal in yeast; yeast expressing A-beta42, growth rescue, OD600, 48 h; response scale: 0% DMSO, 100% iron-clioquinol control; Potency, µM (top dose mostly 46.1 µM), usual class: activators; hit rate 0.063% among 410,000; further: nearly all actives have a fitted effect of over 55% in size
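Yeast growth medium received pinned compounds, then yeast cells expressing toxic A-beta were added; plates incubated at 30 C for 48 hr. Growth read as absorbance at 600 nm, normalized to DMSO and equimolar FeCl3 plus clioquinol controls.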
TDP43 rescue = rescues yeast growth from TDP-43 toxicity | TDP-43 expressing yeast growth rescue, BacTiter-Glo, 24 h | Potency, µM (doses to about 46.1 µM), inactives show at the top dose growth rescue (activation), usual class: activators | hit rate 1.8% among 410,000; further: % of control where 0% means no effect; nearly all actives have a fitted effect of over 50% in size
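Yeast cells expressing TDP-43 under galactose induction are exposed to compounds for 24 hr at 30 deg C. BacTiter-Glo luminescence measures growth, so protective compounds score as activators.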
Rango release inh = prevents RanGTP from dissociating the Rango-importin beta complex | Biochemical FRET Rango-importin beta, RanGTP-induced dissociation | Potency, µM (series often up to 46.1 µM), inactives show top-dose activity change, negative = inhibition | hit rate 0.071% among 340,000 | AID 540253; calls by dose curve; further: % of control where 0% means no effect; nearly all actives have a fitted effect of over 45% in size
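Two FRET readings bracket the reaction: one 5 min after compound meets Rango–importin beta, another 45 min after RanGTP-RCC1 (0.6 uM Ran, 0.2 uM RCC1, 2 mM GTP) is added. Only the second defines inhibition.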
Rango-impB inh = inhibitors of Rango-importin beta complex formation | Q14974 | Rango CFP/YFP FRET sensor + importin beta, 45 min | Potency, µM (titrated, usually from 92.2 µM), without a hit: top-dose inhibition of complex formation | hit rate 0.031% among 340,000; calls by dose curve;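 further: 0% = DMSO wells and 100% = buffer wells lacking importin beta; nearly all actives have a fitted effect of over 15% in size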
Target sequence (Q14974 whole entry, looked up): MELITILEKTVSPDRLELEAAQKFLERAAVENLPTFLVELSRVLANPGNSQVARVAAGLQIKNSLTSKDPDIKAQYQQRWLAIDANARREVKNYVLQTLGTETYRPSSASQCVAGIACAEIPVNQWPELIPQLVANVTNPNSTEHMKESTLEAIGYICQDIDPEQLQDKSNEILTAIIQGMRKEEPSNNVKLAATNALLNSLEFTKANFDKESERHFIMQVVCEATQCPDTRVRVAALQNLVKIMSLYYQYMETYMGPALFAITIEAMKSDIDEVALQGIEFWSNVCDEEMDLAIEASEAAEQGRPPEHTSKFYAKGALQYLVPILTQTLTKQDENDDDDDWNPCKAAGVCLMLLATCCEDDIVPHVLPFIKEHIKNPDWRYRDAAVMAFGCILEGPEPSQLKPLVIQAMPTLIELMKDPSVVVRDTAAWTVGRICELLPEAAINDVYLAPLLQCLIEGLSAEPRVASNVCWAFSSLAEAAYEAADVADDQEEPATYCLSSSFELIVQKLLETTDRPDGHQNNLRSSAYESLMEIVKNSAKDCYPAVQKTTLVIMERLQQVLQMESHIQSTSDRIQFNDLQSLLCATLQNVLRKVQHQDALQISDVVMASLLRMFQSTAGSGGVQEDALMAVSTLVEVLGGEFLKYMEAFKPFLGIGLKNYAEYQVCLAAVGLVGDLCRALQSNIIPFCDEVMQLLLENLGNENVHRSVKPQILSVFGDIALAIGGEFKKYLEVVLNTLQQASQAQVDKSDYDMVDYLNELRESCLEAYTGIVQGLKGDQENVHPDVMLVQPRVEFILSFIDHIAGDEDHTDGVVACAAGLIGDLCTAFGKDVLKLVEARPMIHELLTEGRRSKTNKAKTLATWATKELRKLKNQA
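Inhibition scored from the CFP 486 nm/YFP 530 nm FRET ratio 45 min after adding 0.125 microM importin beta to 50 nM Rango biosensor preincubated 5 min with compound (room temperature, PBS with DTT, Tween-20, BSA). No-importin wells as positive control.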
An asterisk follows results filed as active; i = inactive; ? = inconclusive; / = no result shown; [ ] = dose if it differs, or a comment. Unless noted, the call rests on the fitted dose curve; in most records, active means well fitted curve in the direction sought with a large enough effect; inconclusive means small, poorly fitted or top-dose-only effect, or another doubt; inactive means no such curve, though single readings can be large; an effect the other way counts as inactive or inconclusive. Potency means the concentration at half of the fitted maximal effect.

SMILES | aSyn rescue | S-ASM inh | Abeta rescue | TDP43 rescue | Rango release inh | Rango-impB inh
CC(=O)Nc1ccc(C2Nc3c(C)cc(C)cc3-c3cc(C)nn32)cc1 (stereo not given) | / | / | i | -22.9% | / | /
O=C1C=C(c2ccc(CO)cc2)C[C@@H](c2ccc(F)cc2)C1 | 13.7% | / | i | 35.5µM* | / | /
CCc1ccc(NC(=O)Cn2c(=O)n(CCC(=O)NCCc3ccc(Cl)cc3)c(=O)c3ccccc32)cc1 | / | / | i | 8.0% | / | /
COc1ccc(C(=O)n2nc(C)cc2Nc2ccccc2)cc1 | -17.5% | 5.3% | i | 35.5µM* | 0.4% | -0.2%
COC(=O)N1C(=O)[C@@](c2ccccc2)(C2CCCCC2)N1C(=O)OC | 1.1% | -7.7% | i | 17.8µM* | -12.2% | 1.3%
O=C1CC(=O)OC(c2ccc([N+](=O)[O-])cc2)O1 | ? | / | i | 3.16µM* | / | /
CCCCCCOc1ccc(NC(=O)CC2C(=O)N(CC)C(=S)N2Cc2ccco2)cc1 (stereo not given) | 14.1µM* | -22.0% | i | ? | 6.7% | 0.1%
Clc1ccccc1Cn1cccc1C1=NC(Cc2ccccc2)CO1 (stereo not given) | / | / | i | 17.6% | / | /
O=C1c2sc3nc4n(c(=O)c3c2CCC1Br)CCCCC4 (stereo not given) | 9.4% | 0.3% | i | 12.6µM* | 10.7% | 1.1%
O=C(NCCNc1ccc([N+](=O)[O-])cc1C(F)(F)F)c1ccccc1F | 15.4% | -10.8% | i | 20µM* | -7.8% | -0.5%
Cc1ccc(C(=O)c2cc([N+](=O)[O-])ccc2N2CCOCC2)cc1 | 14.4% | -11.1% | i | 35.5µM* | -29.4% | 3.2%
COC(=O)N1C(=O)[C@](Cc2ccccc2)(c2ccccc2)N1C(=O)OC | 4.1% | 1.9% | i | 17.8µM* | -1.8% | -0.6%
Cc1c(C(=O)N(C)Cc2ccc(F)cc2)sc(=O)n1Cc1ccc(Cl)c(Cl)c1 | ? | / | ? | 22.4µM* | / | /
CC(C)C(=O)NC(=S)/C=C1/N(C)c2ccccc2C1(C)C | -2.0% | -7.3% | ? | 35.5µM* | 0.2% | -6.0%
Cc1ccc(NC(=S)NC(=O)C2CCCC2)c(Br)c1 | 1.0%[1.84 µM] | -9.6% | ? | 14.1µM* | 4.5% | 0.2%
COc1cccc(/C=N/Nc2nccnc2Cl)c1O | -19.8% | -1.1% | ? | ? | -13.4% | 0.0%
COc1ccc(C(=O)c2cc([N+](=O)[O-])ccc2N2CCOCC2)cc1 | 23.3% | -2.1% | ? | 6.5% | -5.1% | 4.9%
C=C(c1ccc2nc(NC(=O)OC)[nH]c2c1)c1cccs1 | 10.2% | -0.2% | i | 20µM* | 2.2% | 0.7%
Cc1cccc(C)c1OCC(=O)Nc1c(C(=O)c2ccccc2)oc2ccccc12 | / | / | i | -15.1% | / | /
Cc1ccc2oc(-c3cc(NC(=O)c4ccco4)ccc3Cl)nc2c1 | / | / | i | 9.1% | / | /
CC1C(=O)OC(c2ccc(Cl)cc2)C(C)(C)C1=O (stereo not given) | 16.1% | 2.3% | i | ? | 2.9% | 1.1%
CCN(CC)c1nc2c(S(=O)(=O)c3ccccc3)nnn2c2ccc(Cl)cc12 | / | / | i | 12.6µM* | / | /
COc1ccc(-c2cc(C(=O)O)n(Cc3ccccc3)n2)cc1 | / | / | i | ? | / | /
CCOc1ccc(OCCn2c(=S)[nH]c3ccccc32)cc1 | 0.0% | -19.0% | ? | 17.3% | 6.6% | 0.3%
COc1ccc(CSCCNC(=S)Nc2ccccc2)cc1Cl | 3.5% | -8.3% | ? | 20µM* | -8.0% | 0.0%
SMILES | aSyn rescue | S-ASM inh | Abeta rescue | TDP43 rescue | Rango release inh | Rango-impB inh
Cc1noc(NS(=O)(=O)c2ccc(N/C=C/C(=O)c3cccnc3)cc2)c1C | 20µM* | 1.2% | i | -0.7% | -24.8% | 0.7%
CC1CCN(C2=NC(=O)/C(=C/c3ccccc3F)S2)CC1 | 7.8% | -4.0% | i | 12.6µM* | -18.2% | 4.4%
O=S(=O)(NCCOc1ccccc1F)c1ccc(Cl)cc1F | 4.7% | -2.6% | i | 22.4µM* | -16.3% | -0.5%
Cc1ccc(C2OC34CCCCCC3C(C#N)(C(=N)O4)C2(C#N)C#N)cc1 (stereo not given) | -29.9% | i | i | 1.26µM* | ? | ?
CC(C)(C)c1ccc(C(=O)NNc2ncnc3c2cnn3-c2ccccc2)cc1 | / | / | i | 19.8% | / | /
Nc1ncnc2c1ncn2C1CCCC1 | -0.9% | -6.0% | i | 24.9% | 1.5% | 0.0%
COc1ccc(CCNC(=O)C(=O)NCC(c2cccs2)S(=O)(=O)c2ccccc2)cc1 (stereo not given) | / | / | i | -19.6% | / | /
c1csc(-c2csc(-c3cccs3)n2)c1 | 0.1% | -4.1% | i | 12.6µM* | 16.0% | 3.0%
Cc1cc(C)c(NC(=O)c2cc3c(=O)n4ccccc4nc3n2C)c(C)c1 | / | / | i | 35.5µM* | / | /
CC(C)c1ccc(-c2nnc3n(CCc4ccccc4)c(=O)c4ccccc4n23)cc1 | / | / | i | ? | / | /
O=C(Nc1nnc(SCc2cc(=O)n3cc(Cl)ccc3n2)s1)c1cccc(F)c1 | / | / | i | 21.0% | / | /
OC(CN1C=CCc2ccccc21)c1ccc(Cl)cc1Cl (stereo not given) | -5.7% | / | / | / | / | /
COc1ccc(Nc2ncnc3sc4c(c23)CCCC4)cc1 | -6.9% | / | i | 20µM* | / | /
S=c1[nH]nc2ccc3ccccc3n12 | -0.5% | / | i | 12.6µM* | / | /
C/C(=N\NC(=O)c1cc(-c2cccs2)nc2ccccc12)c1ccccn1 | 14.1µM* | 6.0% | 12.6µM* | 22.4µM* | 8.6% | 2.1%
CS(=O)(=O)c1ccccc1C(=O)Nc1cc(Cl)ccc1-n1cncn1 | 1.1% | -0.8% | i | 13.7% | 4.9% | 1.2%
Clc1ccc(-c2nn3cnnc3s2)c(Cl)c1 | 3.8% | -1.8% | i | 17.8µM* | -6.2% | -0.3%
CCOc1ccc(CSCCNC(=S)Nc2ccccc2)cc1 | -12.8% | -14.0% | ? | ? | -12.5% | -0.6%
CCCCc1ccc(NC(=O)C2(C)Cc3ccccc3C(=O)O2)cc1 (stereo not given) | ? | / | i | 12.5% | / | /
CSc1ccc(CCNC(=O)c2ccc3c(c2)nc2n3CCC(C)C2)cc1 (stereo not given) | / | / | i | 2.5% | / | /
CCC/C(=C1/c2ccccc2C(=O)N1c1ccccc1)c1ccc2[nH]ccc2c1 | -44.0% | 2.3% | i | 14.1µM* | 41.2% | 1.9%
Nc1ncnc2c1ncn2C1CCCO1 (stereo not given) | -12.8% | 9.5% | i | 35.5µM* | 3.3% | ?
